Hits are enriched below; roughly 2.3% of the tested compounds scored in any of these assays.
C diff growth: C. difficile growth inhibition | Clostridium difficile clinical isolate growth, OD600, 24 h; stronger effect = lower value | growth activity, negative = inhibition, % at 16 µg/mL (by protocol) | 86,000 tested, 0.25% active | AID 1259249;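 active means mean growth activity at or below -80% and every replicate also at or below -80%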;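 further: 0% = DMSO wells and -100% = levofloxacin 16 µg/mL wells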
Pf Dd2 inh: blocks growth of Plasmodium falciparum Dd2 parasites. P. falciparum Dd2 growth, SYBR Green, 72 h; stronger effect = lower value. 94,000 tested, 2.3% active. activity change, % at 10 µM; in the data active means activity change below about -80%
Numbers without * were called inactive; ! = not active in a repeat.

What do the screens show for `COc1ccc(CN(C)C[C@H]2OCCCC[C@H](C)Oc3ccc(NC(=O)Nc4ccc(F)cc4)cc3C(=O)N([C@@H](C)CO)C[C@H]2C)cc1`?
C diff growth: 11; Pf Dd2 inh: -83*

Results for COc1ccccc1NC(=O)N1CCCCN2[C@@H](CO)[C@@H](c3ccc(C#CC4CC4)cc3)[C@@H]2C1 ?
C diff growth: 48; Pf Dd2 inh: -90*

What do the screens show for `COc1ccc(S(=O)(=O)N(C)C[C@@H]2OCCCC[C@@H](C)Oc3ccc(NC(=O)Nc4ccccc4)cc3C(=O)N([C@@H](C)CO)C[C@@H]2C)cc1`?
C diff growth: -1; Pf Dd2 inh: -83*

How did Cc1noc(C)c1S(=O)(=O)Nc1ccc2c(c1)C(=O)N([C@H](C)CO)C[C@H](C)[C@H](CN(C)S(=O)(=O)c1cn(C)cn1)O2 do in these assays?
C diff growth: -1; Pf Dd2 inh: 9

What do the screens show for `C[C@@H]1CN([C@@H](C)CO)C(=O)c2cccc(NS(=O)(=O)c3cccs3)c2O[C@H]1CN(C)S(=O)(=O)c1ccc(Cl)cc1`?
C diff growth: -1; Pf Dd2 inh: -4

Results for N#C[C@H]1[C@@H](c2ccc(C#CC3CCCC3)cc2)[C@@H](CO)N1S(=O)(=O)c1ccccc1 ?
C diff growth: 2; Pf Dd2 inh: -83*

How did O=C(O)C[C@@H]1C=C[C@@H](NC(=O)CCN2CCCCC2)[C@H](CO)O1 do in these assays?
C diff growth: 2; Pf Dd2 inh: -25

Results for C[C@H](CO)N1C[C@H](C)[C@@H](CN(C)S(=O)(=O)c2ccc(F)cc2)Oc2cc(C#Cc3ccc(F)cc3)ccc2S1(=O)=O ?
C diff growth: 5; Pf Dd2 inh: -48

Results for COc1ccc(NC(=O)N(C)C[C@H]2OCCCC[C@H](C)Oc3ccc(NC(=O)c4ccccc4)cc3C(=O)N([C@H](C)CO)C[C@H]2C)cc1 ?
C diff growth: -2; Pf Dd2 inh: -95*

What do the screens show for `C[C@H]1CN([C@@H](C)CO)C(=O)c2cccc(NC(=O)Nc3ccccc3)c2O[C@H]1CN(C)Cc1ccc(C(=O)Nc2ccccc2N)cc1`?
C diff growth: -1; Pf Dd2 inh: -73

What do the screens show for `C[C@H]1CCCCO[C@H](CN(C)C(=O)Nc2ccc(C(F)(F)F)cc2)[C@@H](C)CN([C@@H](C)CO)C(=O)c2cc(NC(=O)c3ccccc3)ccc2O1`?
C diff growth: -10; Pf Dd2 inh: -87*

How did COc1ccc(S(=O)(=O)N(C)C[C@@H]2OCCCC[C@@H](C)Oc3ccc(NC(=O)Nc4cccc5ccccc45)cc3C(=O)N([C@@H](C)CO)C[C@@H]2C)cc1 do in these assays?
C diff growth: 8; Pf Dd2 inh: -83*

What do the screens show for `O=C(C[C@H]1CC[C@@H]2[C@H](COC[C@@H](O)CN2C(=O)Nc2ccc(Cl)c(Cl)c2)O1)NCc1ccc(F)cc1`?
C diff growth: -7; Pf Dd2 inh: -6

What do the screens show for `COc1ccc(CN(C)C[C@H]2Oc3c(NC(=O)C4CCOCC4)cccc3C(=O)N([C@H](C)CO)C[C@@H]2C)cc1`?
C diff growth: 3; Pf Dd2 inh: -1

How did C[C@@H]1CN([C@H](C)CO)C(=O)c2c(c3ccccc3n2C)-c2ccccc2CO[C@@H]1CN(C)Cc1ccc2c(c1)OCO2 do in these assays?
C diff growth: 30; Pf Dd2 inh: -59

Results for Cc1noc(C)c1NC(=O)Nc1ccc2c(c1)CC(=O)N([C@H](C)CO)C[C@H](C)[C@H](CN(C)S(=O)(=O)c1ccc(F)cc1)O2 ?
C diff growth: 7; Pf Dd2 inh: 16

How did CCCNC(=O)N1CC2(CN(C(=O)C3CCC3)C2)c2c([nH]c3cc(OC)ccc23)[C@H]1CO do in these assays?
C diff growth: 2; Pf Dd2 inh: -85*

Results for Cc1cc(C(=O)Nc2cccc3c2O[C@@H](CN(C)Cc2ccc(C(=O)O)cc2)[C@H](C)CN([C@H](C)CO)C3=O)n(C)n1 ?
C diff growth: 4; Pf Dd2 inh: -1

Results for COc1cccc(NC(=O)N(C)C[C@@H]2Oc3cc(C#Cc4ccc(F)cc4)ccc3S(=O)(=O)N([C@H](C)CO)C[C@H]2C)c1 ?
C diff growth: 5; Pf Dd2 inh: -78

Results for COc1ccc2c3c([nH]c2c1)[C@@H](CO)N(C(=O)CN1CCOCC1)CC31CN(C(C)=O)C1 ?
C diff growth: 62; Pf Dd2 inh: 18

What do the screens show for `COC(=O)C[C@H]1CC[C@@H]2[C@H](COc3ccc(NS(=O)(=O)c4ccccc4F)cc3C(=O)N2C)O1`?
C diff growth: -4; Pf Dd2 inh: 13

How did COc1ccc2c3c(n(C)c2c1)[C@@H](CO)NCC31CCN(CC2CCCCC2)CC1 do in these assays?
C diff growth: -1; Pf Dd2 inh: -82*

How did C[C@@H]1CCCCO[C@@H](CN(C)C(=O)Nc2cccc3ccccc23)[C@@H](C)CN([C@@H](C)CO)C(=O)c2cc(NC(=O)Nc3cccc4ccccc34)ccc2O1 do in these assays?
Pf Dd2 inh: -83*

How did CCC(=O)N[C@H]1CC[C@H](CCNC(=O)Nc2ccc(C(F)(F)F)cc2)O[C@H]1CO do in these assays?
Pf Dd2 inh: -8

How did C[C@@H]1CN([C@H](C)CO)C(=O)c2cccc(NC(=O)Nc3ccccc3)c2O[C@@H]1CN(C)C(=O)Nc1ccccc1 do in these assays?
C diff growth: -12; Pf Dd2 inh: -41

What do the screens show for `COCC(=O)N1CCC2(CC1)CN(Cc1ccccn1)[C@H](CO)c1[nH]c3cc(OC)ccc3c12`?
C diff growth: -3; Pf Dd2 inh: -9

How did O=C(c1ccccc1)N1CC(=O)N2[C@@H](CO)[C@H](c3ccc(C#Cc4ccccc4)cc3)[C@@H]2C1 do in these assays?
C diff growth: -2; Pf Dd2 inh: 11

What do the screens show for `O=C(c1cccc(F)c1)N1CC2(C1)[C@H](c1ccccc1)[C@H](CO)N2C(=O)C1CCC1`?
C diff growth: 0; Pf Dd2 inh: 30

Results for COc1ccc(S(=O)(=O)N(C)C[C@@H]2OCCCC[C@H](C)Oc3ccc(NC(=O)Nc4ccc(F)cc4)cc3C(=O)N([C@@H](C)CO)C[C@H]2C)cc1 ?
C diff growth: 4; Pf Dd2 inh: -67

How did CN(C)c1ccc2c(c1)[C@@H]1C[C@@H](CC(=O)NCc3cc(F)ccc3F)O[C@H](CO)[C@@H]1O2 do in these assays?
Pf Dd2 inh: -36

Results for O=C(Nc1ccc2c(c1)[C@H]1C[C@H](CC(=O)N3CCc4ccccc4C3)O[C@@H](CO)[C@H]1O2)Nc1ccccc1F ?
Pf Dd2 inh: 3

What do the screens show for `O=C(N[C@H]1CC[C@H](CCn2cc(C3(O)CCCC3)nn2)O[C@H]1CO)C1CCOCC1`?
Pf Dd2 inh: -1

How did C[C@@H]1CCCCO[C@@H](CN(C)Cc2ccncc2)[C@H](C)CN([C@@H](C)CO)C(=O)c2cc(NC(=O)CCCCCC(=O)Nc3ccccc3N)ccc2O1 do in these assays?
C diff growth: 3; Pf Dd2 inh: -35

What do the screens show for `COc1ccccc1CNC(=O)C[C@H]1CC[C@H]2[C@@H](COC[C@H](O)CN2Cc2cccc(-c3ccncc3)c2)O1`?
C diff growth: 2

What do the screens show for `Cc1ccc(S(=O)(=O)NC[C@@H]2CC[C@@H]3[C@@H](CN3Cc3ccccc3C(=O)O)O2)cc1`?
C diff growth: -4; Pf Dd2 inh: 21

Source: PubChem BioAssay (Broad Institute)
